# In PubChem BioAssay AID504332 (National Center for Advancing Translational Sciences (NCATS), 2011):
# In all, about 350,000 compounds went through this assay and about 31,000 (8.9%) were called active. Inconclusive results (about 15%) are left out. This excerpt belongs to a sample that is enriched for actives. Unmarked numbers belong to inactive results. Calls come from the whole dose curve; as a rule, active = well fitted inhibition curve with a large enough effect; inconclusive = small, poorly fitted or top-dose-only effect; inactive = no such curve, though single readings can be large or run the other way.
# Molecular target: Histone-lysine N-methyltransferase EHMT2 (Homo sapiens) (UniProt Q96KQ7)
# Sequence (Q96KQ7 913-1193 limits assumed): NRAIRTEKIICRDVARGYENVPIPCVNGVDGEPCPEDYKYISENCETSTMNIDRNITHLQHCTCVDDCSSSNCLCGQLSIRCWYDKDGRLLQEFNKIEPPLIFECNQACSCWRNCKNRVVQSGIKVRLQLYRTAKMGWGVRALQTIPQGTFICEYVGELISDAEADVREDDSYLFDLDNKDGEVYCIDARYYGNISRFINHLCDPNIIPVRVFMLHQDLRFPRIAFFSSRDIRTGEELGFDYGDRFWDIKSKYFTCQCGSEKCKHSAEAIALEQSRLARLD
# Experiment: qHTS Assay for Inhibitors of Histone Lysine Methyltransferase G9a; note: nearly all actives have a fitted effect of over 75% in size
# Conditions: G9a H3K9 monomethylation, AlphaScreen, 2 h; series mostly up to 59 µM; activity, negative = inhibition: at the top concentration
# Summary of the method: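 Readings reflect AlphaScreen signal from monomethyl-H3K9 antibody detection. HMT at 20 nM; substrate b-H3K9 500 nM; cofactor SAM 20 uM; 2 h RT reaction; compounds tested as titrations in qHTS with 15 min preincubation.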
# % is set by controls: 0 for no effect and ±100 for the full control effect; potency is the fitted concentration of half-maximal effect.
Structure (SMILES),"activity, negative = inhibition",Potency
O=C(CSc1nccn1Cc1ccc(F)cc1)NCc1ccccc1,-3.68%,
COC(=O)c1ccc(-c2c(-c3ccccc3)ncc3cc(OC)c(OC)cc23)cc1,-32.8% [at 0.501 µM],
COc1ccc(S(=O)(=O)N2CCCC2CNC(=O)C(=O)NC2CC2)cc1 (stereo not drawn),4.18% [at 0.501 µM],
O=C1C=C(c2cccc(Cl)c2)C[C@@H](c2ccc(F)cc2)C1,6.54% [at 0.501 µM],
COc1ccc(CNc2nc(-c3ccc(Cl)cc3)cc(C(F)(F)F)n2)cc1,195%,
Cc1cc(/C=C(/C#N)C(=O)Nc2ccc(Cl)cc2)c(C)n1-c1cccnc1,23.3%,
Cc1cc(NS(=O)(=O)c2ccc3oc(=O)c4ncn(C)c4c3c2)ccc1Br,10.1%,
CC(C)c1cc(C(=O)O)n[nH]1,,44.7 µM (active)
CSc1nc(=O)c2c(n1C)NC(=O)CC2c1ccccc1OC(C)C (stereo not drawn),6.92%,
CCOc1ccccc1N(C)C(=O)c1cc2c(s1)-c1ccccc1OC2,19.4%,
COc1ccc(-n2ccn(CC(=O)Nc3ccc(C)c(C)c3)c(=O)c2=O)cc1OC,-34.1%,
COC(=O)C1=C(NC(=O)C(C)(C)C)CCS1,,1.41 µM (active)
O=C1CCCc2cc(S(=O)(=O)N3CCCC(C(=O)NCc4ccccc4)C3)ccc2N1 (stereo not drawn),-9.07%,
COc1ccc(-c2nc(SCC(=O)N3CCCCC3C)n[nH]2)cc1 (stereo not drawn),2.49%,
CC(=O)Nc1ccc(C(=O)N(C2=NC(C)CS2)c2ccc(Cl)cc2)cc1 (stereo not drawn),16% [at 102 µM],
COc1ccc(C(CC(=O)Nc2ccc(C)cc2)NC(=O)C(F)(F)F)cc1 (stereo not drawn),,79.4 µM (active)
COc1ccccc1CNc1nc(-c2c(C)noc2C)nc2ccccc12,-6.92% [at 0.501 µM],
CC1(C)SC2c3ccccc3C(=O)N2[C@@H]1C(=O)NCc1ccco1 (stereo partly drawn),-4.15%,
COc1ccc(NC(=O)C(=O)NCC(=O)Nc2cccc(C(F)(F)F)c2)cc1,2.22% [at 102 µM],
Cc1ccc2[nH]c(C)c(CCNC(=O)NC3CCCCC3)c2c1,3.69% [at 102 µM],
COC(=O)/C(NC(C)=O)=C(\C)c1ccc(Cl)cc1,-9.9%,
COc1ccc2[nH]cc(/C=C(/C#N)S(=O)(=O)c3ccccc3)c2c1,-5.58% [at 102 µM],
O=C(Nc1ccc2c(c1)OCCO2)C1CCCC1,2.92% [at 12.7 µM],
CCOC(=O)c1c(NC(=O)CSc2nnc(CNc3ccc(C)cc3C)o2)sc(C)c1C,3.71%,
C=CCC(NC(=O)Cc1ccccc1)C(=O)NCCC (stereo not drawn),5.83% [at 0.501 µM],
CC1CC1C(=O)OCC(=O)Nc1cccc(F)c1 (stereo not drawn),17.7% [at 2.33 µM],
CC(O)CN(Cc1ccc(Cl)cc1)CC(C)O (stereo not drawn),,14.1 µM (active)

Structure (SMILES),"activity, negative = inhibition",Potency
O=C(C[n+]1cc(Br)cc2ccccc21)c1ccc(F)cc1,,50.1 µM (active)
CC(NS(=O)(=O)c1ccc(OCC(=O)N2CCCC2)cc1)c1ccccc1 (stereo not drawn),3.21% [at 102 µM],
O=S(=O)(Oc1ccccc1C(=S)N1CCOCC1)c1ccc(Cl)cc1,,31.6 µM (active)
Cc1csc2nc(COc3ccc(NC(=O)COc4ccccc4)cc3)cc(=O)n12,-2.98%,
CCCCN(CCCNC(=O)c1cc(Nc2ccccc2OC)nc2ccccc12)c1ccccc1,9.4%,
CC(=O)Nc1ccc(NC(=O)c2ccc3c(c2)C(=O)N(c2ccccc2C)C3=O)cc1,,39.8 µM (active)
C=CCn1c(SCC(=O)NCCCO)nc2sc3c(c2c1=O)CCC3,29.7% [at 102 µM],
COc1ccc(-c2cc3ncccc3cn2)cc1,-3.56% [at 0.501 µM],
COc1ccc(Nc2nc(-c3cccnc3)nc3ccccc23)cn1,,35.5 µM (active)
c1csc(-c2cn3c(n2)SCC3)c1,,17.8 µM (active)
COc1ccc(S(=O)(=O)Nc2cc3c(C(=O)OC(C)C)c(C)oc3c3ccccc23)cc1,-0.639%,
Cc1cccc(C)c1NC(=O)CSc1nc2c([nH]1)c(=O)n(C)c(=O)n2C,1.79%,
O=C(CSc1nc2ccccc2c(=O)n1CCCO)NC1CC1,-11.2% [at 2.33 µM],
COc1ccc(CCNC(=O)COC(=O)c2cc(=O)c3ccccc3o2)cc1,21.3% [at 12.7 µM],
Cc1ccc2c(c1)c1ncn(Cc3ccc(F)cc3)c(=O)c1n2C,23.9%,
CN=C1S/C(=C\c2ccc(Sc3ccc(Cl)cc3)o2)C(=O)N1C,0.554% [at 102 µM],
OCC[C@H]1C[C@H](O)[C@@H](O)[C@]2(CCc3ccccc3O2)O1,7.67% [at 2.33 µM],
Cc1cccc(C)c1NC(=O)CN(C)C(=O)CCC(=O)c1ccccc1,11.7% [at 2.33 µM],
Cc1ccc(-n2c(SCC(=O)Nc3cccc(F)c3)nc3c(oc4ccccc43)c2=O)cc1C,-33.8%,
COc1ccc(OC)c(NC(=O)CN2CCCN(Cc3cc(C)ccc3C)S2(=O)=O)c1,0.769%,
CC(C#N)(NC(=O)CN1CCN(S(=O)(=O)c2cc(C(F)(F)F)ccc2Cl)CC1)C1CC1 (stereo not drawn),-20.4% [at 102 µM],
NS(=O)(=O)c1ccc(NC(=S)NNC(=O)c2cccs2)cc1,,8.91 µM (active)
CNC(=O)C1CC(=O)N(c2ccc(OCC(=O)Nc3ccccc3C)cc2)C1 (stereo not drawn),-6.25% [at 102 µM],
Cc1cc(C(=O)OCC(=O)Nc2ccccc2Cl)c(C)o1,-9.85% [at 12.7 µM],
CC(=O)NC(=S)Nc1ccc(NC(=S)NC(=O)c2ccc([N+](=O)[O-])cc2)cc1,-40% [at 102 µM],
Cc1nnc(NCCO)c2ccccc12,-4.86% [at 102 µM],
